This is a sample that favours compounds with a hit; in the whole collection about 1.3% have one here.
RPL19A-GFP yeast = alters RPL19A-GFP fluorescence in TOR pathway yeast screen; S. cerevisiae RPL19A-GFP strain, flow cytometry, 3 h; hits give low values; percent response vs DMSO, % at 10 µM; 330,000 tested, 0.3% active;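 active = percent response vs DMSO below 50%; inconclusive = fewer than 70 events counted for the yeast strain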;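 also: median channel GFP fluorescence of the barcoded RPL19A-GFP strain; ratio of sample median GFP to plate DMSO average so 100% = DMSO; lower means less RPL19A-GFP as with rapamycin TOR inhibition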
CIT2 TOR yeast = alters CIT2-GFP fluorescence in TOR pathway yeast screen; GFP response vs DMSO, % at 10 µM; S. cerevisiae CIT2-GFP strain, flow cytometry, 3 h; 100 means same as DMSO wells; 320,000 tested, 0.065% active;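 active = GFP response relative to DMSO above a set limit, near the screen mean plus 3 SD, cut at about 150% in these data; inconclusive = Fewer than 70 cells measured for a yeast strain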;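 also: ratio of well median GFP fluorescence to mean of DMSO wells on the plate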
LAP4 TOR yeast = modulators of TOR pathway LAP4-GFP in S. cerevisiae; S. cerevisiae LAP4-GFP multiplex, flow cytometry GFP, 3 h; median GFP as percent of DMSO wells; GFP response vs DMSO, % at 10 µM; 320,000 tested, 0.34% active;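 active = GFP response vs DMSO above a set limit, about the screen mean plus 3 SD, cut at about 150% in these data; inconclusive = under 70 cell events counted for the yeast strain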
Efflux pump mplx = inhibitors of Candida antifungal efflux pumps expressed in yeast. S. cerevisiae Candida pump triplex, Nile Red efflux. inhibition, % at 10 µM. 330,000 tested, 0.44% active;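 active = plate passing quality check with inhibition over a set limit, or well fluorescence over plate mean plus 4 SD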;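 also: Nile Red retained in pooled yeast measured as flow cytometry median fluorescence; 0% = buffer negative control and 100% = Enniatin B positive control; higher means more Nile Red kept so more efflux inhibition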
MEP2 TOR yeast = alters MEP2-GFP fluorescence in TOR pathway yeast screen. S. cerevisiae MEP2-GFP strain, flow cytometry GFP, 3 h; 100% = DMSO control level. GFP response vs DMSO, % at 10 µM. 330,000 tested, 0.51% active;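 active = GFP response versus DMSO above a set limit, roughly screen mean plus 3 SD, cut at about 180% in these data; inconclusive = fewer than 70 cells counted for a yeast strain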;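 also: median GFP fluorescence of the barcode-gated MEP2-GFP cells per well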
AGP1 TOR yeast = modulators of TOR pathway AGP1-GFP in S. cerevisiae. S. cerevisiae AGP1-GFP multiplex flow cytometry, 3 h; GFP as percent of DMSO wells. GFP response vs DMSO, % at 10 µM. 320,000 tested, 0.02% active;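 active = GFP response relative to DMSO above a set limit, near screen average plus 3 SD, cut at about 150% in these data; inconclusive = fewer than 70 cells counted for the yeast strain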;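 also: median GFP channel fluorescence of the gated AGP1 strain per well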
* marks the source's active call; other numbers are inactive results; ? = inconclusive; nt = not tested or not shown; [ ] = remark or other dose.

SMILES	RPL19A-GFP yeast	CIT2 TOR yeast	LAP4 TOR yeast	Efflux pump mplx	MEP2 TOR yeast	AGP1 TOR yeast
COc1ccc(C(=O)Nc2ccc(C(=O)N3CCOCC3)cc2)cc1OC	104.3	102.5	99.7	-0.2	110.6	98.2
CCNC(=O)/C(C#N)=C/c1c(N2CCCCCC2)nc2ccccn2c1=O	106.2	101.3	94.0	-0.1	109.3	103.8
CCCCn1c(N)c(N(CC(C)C)C(=O)CCC2CCCCC2)c(=O)[nH]c1=O	94.0	106.1	94.6	-0.3	101.6	100.0
O=C(C1CCC1)N1CCc2cc(S(=O)(=O)NC3CCCC3)ccc21	98.0	103.5	109.4	-0.1	97.3	104.1
CCC(C)NC(=O)Nc1ccc(C)cc1C (configuration not stated)	99.0	95.5	104.7	0.2	102.3	99.6
CCOc1ccc(OCC)c(NC(=O)c2[nH]c(C)c(C(C)=O)c2C)c1	41.3*[may fluoresce violet]	?	100.7	-0.1	368.2*[may fluoresce violet]	?
CC(OC(=O)c1ccc(Cl)nc1)C(=O)NCc1ccc2c(c1)OCO2 (configuration not stated)	99.2	93.3	100.5	0.2	97.5	99.8
N#CC1=C(N)Oc2cc(O)ccc2C1c1cccnc1 (configuration not stated)	58.6	?	100.4	0.6	209.8*[may fluoresce violet]	20.9
CCC1=Nc2cc(C(=O)NCc3cccnc3)ccc2Sc2ccc(C)cc21	47.6*[may fluoresce violet]	?	99.5	0.2	226.1*[may fluoresce violet]	20.1
Cc1nn(-c2ccccc2)c2c1C(c1ccc(Cl)cc1)N(c1ccccc1)C(=O)N2 (configuration not stated)	103.6	101.1	90.8	0.1	97.2	101.9
O=C(NCCC(=O)N1CCCC(C(F)(F)F)C1)c1ccc(Br)cc1 (configuration not stated)	98.4	80.9	76.2	1.9	92.7	76.7
CCn1nc(C)c(/C=N/NC(=O)c2ccc3c(c2)c(C)c(C)n3Cc2ccccc2)c1C	21.9*[may fluoresce violet]	?	97.6	0.0	279.4*[may fluoresce violet]	?
Cc1cccc(C(CC(=O)O)n2cccc2)c1 (configuration not stated)	54.7	?	121.4	0.1	400.5*[may fluoresce violet]	?
CCOc1cc2[nH]c(=O)n(CCCCCC(=O)NCc3ccco3)c(=O)c2cc1OCC	60.9	?	92.0	-0.1	189.6*[may fluoresce violet]	19.6
O=C(/C(=C/c1ccccc1)n1cncn1)c1ccc(Cl)cc1Cl	97.7	69.8	150.9*	-0.2	88.1	82.9
COc1ccccc1/C=C/C=C1N=C(/C=C/c2ccc(Cl)cc2)OC/1=O	99.0	102.9	97.6	0.5	105.7	97.2
COc1ccccc1Oc1coc2c(CN3CCN(C)CC3)c(O)ccc2c1=O	63.1	?	88.8	0.0	224.9*[may fluoresce violet]	?
COc1ccc(C(=O)c2nccc3ccccc23)cc1	98.9	104.9	105.4	0.0	185.1*	76.7
Cn1c(=O)c2[nH]c(-c3ccccc3O)nc2n(C)c1=O	88.1	105.3	104.8	-0.2	112.9	104.5
CC(C)CC(OC(=O)c1nsc(Cl)c1Cl)C(=O)NC1CCCC1 (configuration not stated)	42.9*[may fluoresce violet]	?	60.4	-0.2	243.3*[may fluoresce violet]	?
O=C(Cc1ccc([N+](=O)[O-])cc1)Nc1ccc2c(c1)OCO2	100.7	95.3	113.0	-0.1	106.4	112.3
COc1ccc(C(=O)Nc2ccc(C(=O)N3CCCCC3)cc2)cc1OC	50.3	?	83.0	0.0	354.7*[may fluoresce violet]	16.4
O=C(OCC(=O)N1CCC(Cc2ccccc2)CC1)c1ccc(CO)cc1	101.9	101.8	113.7	-0.1	104.5	110.0
COc1ccc(C(=O)N/N=C/c2ccc(OC)c(COc3ccccc3)c2)cc1	105.0	104.5	103.5	-0.1	101.8	107.4
COc1ccccc1/C=C1/C(=O)N(c2ccccc2)N=C1C	104.1	98.7	90.8	0.1	94.8	81.9
SMILES	RPL19A-GFP yeast	CIT2 TOR yeast	LAP4 TOR yeast	Efflux pump mplx	MEP2 TOR yeast	AGP1 TOR yeast
Cc1ccc(S(=O)(=O)Nc2ccc(C(=O)N3CCOCC3)cc2)cc1	64.1	?	91.3	-0.1	192.0*[may fluoresce violet]	25.9
CNc1cc(CSC)nc(SCc2ccc(Cl)cc2Cl)n1	91.5	80.1	164.3*	0.1	98.3	92.8
O=C(Nc1c2c(nn1-c1ccccc1)CS(=O)C2)c1ccco1 (configuration not stated)	77.4	82.5	168.2*	-0.8	90.3	112.8
CC(=O)Nc1ccc(C(=O)NNC(=O)CCc2ccccc2)cc1	43.2*[may fluoresce violet]	?	111.1	-0.1	249.9*[may fluoresce violet]	24.7
Cc1ccc(NC(=O)C(=O)NCc2ccc(/C=C(/C#N)C(=O)NCc3cccnc3)o2)cc1	94.6	99.5	99.0	0.0	100.6	99.5
COc1ccccc1CNC(=O)CS(=O)Cc1nc(-c2ccc(OC)c(OC)c2)oc1C (configuration not stated)	44.3*	92.3	78.1	-0.1	103.4	26.4
O=C(CCC(=O)N/N=C/c1cc(Cl)cc(Cl)c1O)NCc1ccccc1	75.1	?	100.1	-0.1	363.9*[may fluoresce violet]	21.9
Cc1c(OC(C)C(=O)NCCCN2CCOCC2)ccc2c1oc(=O)c1ccccc12 (configuration not stated)	26.5*[may fluoresce violet]	?	91.5	-0.1	162.4	?
Cc1c(NC(=O)Nc2ccc3c(c2)OCO3)c(=O)n(-c2ccccc2)n1C	93.0	111.9	260.1*	0.0	224.5*	160.7*
O=C(c1ccc(S(=O)(=O)Nc2ccccc2)cc1)N1CCOCC1	99.8	94.6	96.2	0.1	101.6	98.4
CCCN(C(=O)CCNC(=O)c1ccc(Cl)cc1)c1c(N)n(Cc2ccccc2)c(=O)[nH]c1=O	94.9	95.8	91.1	-0.2	98.1	95.3
CSc1cccc(NC(N)=S)c1	98.0	96.7	108.5	0.0	106.9	101.8
CC(=O)NCCc1nc2ccccc2n1Cc1cccc(C)c1	96.8	95.6	105.8	-0.1	100.4	101.5
Cc1c(NC(=O)CSc2ccccn2)c(=O)n(-c2ccccc2)n1C	98.2	91.4	98.7	0.0	95.3	97.9
CCCn1c(N)c(C(=O)CSc2nc(C3CC3)n(-c3ccccc3)n2)c(=O)[nH]c1=O	93.3	95.1	96.2	-0.1	98.5	100.3
CCCOc1ccccc1-c1nc2c([nH]1)c(=O)[nH]c(=O)n2C	65.1	?	95.1	-0.1	185.7*[may fluoresce violet]	26.6
COc1ccc2cc(-c3cc(C(=O)O)c4ccccc4n3)ccc2c1	94.5	nt	135.4	0.2	307.7*	105.3
Cc1ccc(CC(=O)NCC(O)c2ccccc2)cc1 (configuration not stated)	46.1*[may fluoresce violet]	?	84.6	0.0	284.4*[may fluoresce violet]	?
CC(=O)N[C@@H](Cc1c[nH]c2ccccc12)C(=O)NC1CCCc2ccccc21 (some centres not stated)	106.0	100.1	94.6	-0.1	101.3	107.8

High-throughput results as filed in PubChem BioAssay.
